Reference: PubChem BioAssay AID463173 (ICCB-Longwood Screening Facility, Harvard Medical School, 2010)
Out of some 52,000 compounds screened, about 1,700 (3.3%) were called active. The full list was thinned out, with actives kept by preference. Values without a mark were called inactive. Rule as the data show it: active = survival mostly below about 52% (no sharp cut-off); inactive = mostly above about 56%.

What follows are molecules tested on Wild type (assay: growth inhibition of S. aureus wild type versus tarO mutant, primary screen, teichoic acid synthesis inhibitors, RN4220, OD600 (AID 463173)). Details: S. aureus RN4220 wild type/DeltatarO growth, OD600, 18 h, stronger effect = lower value, screened at 18.75 µg/mL (by protocol).

With `Fc1ccccc1Cn1c(-c2ccccc2)nc2ccccc21` the survival was 1% (active).
With `Cc1cccc(Cn2c(-c3ccccc3)nc3ccccc32)c1` the survival was 26% (active).
`Cc1cccc(Cn2c(=O)n3nc(-c4ccccc4)nc3c3ccccc32)c1` was tested, and the survival was -24% (active).
For `Cc1cccc(-c2nc3ccccc3n2Cc2ccccc2)c1`, the survival was 1% (active).
With `Cc1ccc(Cn2c(-c3ccccc3)nc3ccccc32)cc1` the survival was 8% (active).
In the case of `Cc1cc(C)c(Cn2c(C(O)c3ccccc3)nc3ccccc32)c(C)c1` (configuration not stated), the survival is reported as 11% (active).
`Cc1ccc(C)c(Nc2nc3nonc3nc2Nc2cccc(C)c2C)c1` was tested, and the survival was 4% (active).
`CCOC(=O)c1ccc(Nc2nc3nonc3nc2Nc2cccc(C)c2C)cc1` was tested, and the survival was 0% (active).
For `CCN(CC)C(=O)c1ccc2c(c1)N(Cc1c(F)cccc1Cl)C(=O)c1ccccc1S2`, the survival was 16% (active).
`Cc1ccc2nc(N3CCN(c4cccc(Cl)c4)CC3)c(-n3nc(C)cc3C)nc2c1` was tested, and the survival was 3% (active).

Point of comparison: `Cc1ccc(Cn2c(=O)c3ccccc3n3c(-c4ccccc4)nnc23)cc1`, survival 91%. Against it:
- O=c1n(Cc2cccc(F)c2)c2ccccc2c2nc(-c3ccccc3)nn12 — lower, 34%
- Fc1ccc(Cn2c(-c3cccc(Br)c3)nc3ccccc32)cc1 — higher, 120%
- Nc1nonc1-c1nc2ccccc2n1Cc1cccc(Cl)c1 — lower, 87%
- Cc1ccc(Cn2c(CCNC(=O)c3cccc(C)c3)nc3ccccc32)cc1 — lower, 68%
- O=C(CSc1nc2ccccc2n1Cc1ccccc1F)NCc1ccccc1 — higher, 99%
- Cc1cccc(-c2nc3c4ccccc4n(Cc4cccc(Cl)c4)c(=O)n3n2)c1 — higher, 113%
- CCc1ccccc1N1CC(c2nc3ccccc3n2Cc2cccc(C)c2)CC1=O (configuration not stated) — lower, 66%
- Cc1cccc(Cn2c(-c3cccc(Br)c3)nc3ccccc32)c1 — higher, 124%
- COc1ccc(NC(=O)c2oc3ccccc3c2NC(=O)c2cc(C)cc(C)c2)c(OC)c1 — lower, 79%
- COc1ccc(NC(=O)C2CCC(CNS(=O)(=O)c3cccc4nsnc34)CC2)cc1OC (configuration not stated) — lower, 87%
- CN(Cc1ccccc1)C(=O)Cn1c(=O)c2cccn2c2ccc(F)cc21 — lower, 81%
- Cc1ccc(Cn2c(C(C)NC(=O)c3ccccc3)nc3ccccc32)cc1 (configuration not stated) — the same, 91%
- CCCCn1c(SCC(=O)N2CCCCCC2)nnc1-c1ccoc1C — higher, 98%
- Cc1cccc(N2CCN(c3ccc4cc(S(=O)(=O)N5CCC(C)CC5)ccc4n3)CC2C)c1 (configuration not stated) — higher, 129%
- CSc1cccc(Nc2cc(C(=O)NC3CCCCC3)c3ccccc3n2)c1 — higher, 142%
- CN1CN2C(=O)N3CN(C)CN4C(=O)N(C1)C2C34 (configuration not stated) — higher, 110%
- OC(c1ccccc1)c1nc2ccccc2n1Cc1c(F)cccc1Cl (configuration not stated) — lower, 82%
- COC(=O)Cn1c(C(O)c2ccccc2)nc2ccccc21 (configuration not stated) — higher, 97%
- CCOc1ccc(CNC(=O)CS(=O)(=O)c2cccc3nsnc23)cc1 — higher, 126%
- COc1ccccc1NC(=O)C1CCN(C(=O)c2ccccc2)CC1 — higher, 94%
- Cc1c(Cl)cccc1-n1ncc(C(=O)Nc2ccc(F)cc2F)c1C1CCN(C(=O)OC(C)(C)C)CC1 — lower, 71%
- CCOC(=O)c1ccc(Nc2nc(C)cc(C)n2)cc1 — lower, 87%
- Cc1cccc(Nc2nc3nonc3nc2Nc2cccc(C)c2C)c1C — higher, 102%
- Cc1cccc(Nc2nc3nonc3nc2N/N=C\c2cccs2)c1C — higher, 96%
- CCOC(=O)c1ccc(Nc2nc3nonc3nc2NCc2ccco2)cc1 — lower, 35%
- CCS(=O)(=O)N1CCc2cc(C(=O)Nc3ccc(OC)cc3OC)ccc21 — lower, 88%
- Cc1ccc([N+](=O)[O-])cc1NC(=O)CN(c1ccccc1)S(=O)(=O)N(C)C — lower, 69%
- CCn1c(O)c(C=Nc2cccc(O)c2)sc1=S — higher, 115%
- Cn1cnc(S(=O)(=O)N2CCCC(C(=O)Nc3ccc(OC(F)(F)F)cc3)C2)c1 (configuration not stated) — lower, 19%
- CCOc1ccc(CNC(=O)c2[nH]c3ccccc3c2Sc2ccc(C)cc2)cc1 — higher, 120%
- CCN1C(=O)c2ccccc2S(=O)(=O)c2ccc(C(=O)NCc3ccc(OC)cc3)cc21 — higher, 97%
- CN(C)CCNC(=O)c1ccc2c(c1)N(Cc1c(F)cccc1Cl)C(=O)c1ccccc1S2 — higher, 105%
- CCN(CC)CCCNC(=O)c1ccc2c(c1)N(Cc1c(F)cccc1Cl)C(=O)c1ccccc1S2 — higher, 139%
- Cc1ccc(Cl)cc1NC(=O)CN1C(=O)c2cccc3cccc1c23 — lower, 71%
- CCC(=O)N1CCc2cc(Br)cc(S(=O)(=O)N3CCN(c4ccccc4OC)CC3)c21 — lower, 72%
- COc1cccc(Nc2nc3ccc(C)cc3nc2-n2nc(C)cc2C)c1 — lower, 82%
